# Data as given in PubChem BioAssay AID2284381 (EPA ToxCast).
# Records with an inconclusive call do not appear. Active and inactive are the calls of the source. How the source made its calls: active means hit-call score of the fitted dose curve at least 0.9, where 1 is the maximum; inconclusive means response in the unintended direction; inactive means score below 0.9.
# Test system: Japanese medaka Retinoid X Receptor beta (RXRb), gene 100125505
# Test: ATG_jmRXRb_EcoTox2: Attagene TRANS-FACTORIAL EcoTox-2 HepG2 Assay for Japanese medaka Retinoid X Receptor beta (RXRb)
# Procedure: ATG_EcoTox2 is a cell-based, multiplexed assay created by modifying the existing Attagene TRANS-FACTORIAL system to include a panel of nuclear receptors from some or all the following species: human (Homo sapiens), african clawed frog (Xenopus laevis), rainbow trout (Oncorhynchus mykiss), japanese medaka (Oryzias latipes), and zebrafish (Danio rerio). The ECOTOX2-FACTORIAL format uses HepG2, a human liver cell line, with measurements taken at 24 hours after chemical dosing in a 24-well plate. ATG_jmRXRb_EcoTox2 is one of 29 assay components calculated in the ATG_EcoTox2 assay. It is designed to make measurements of mRNA induction, a form of inducible reporter, as detected with fluorescence intensity signals by Reverse transcription polymerase chain reaction (RT-PCR) and Capillary electrophoresis technology.The assay endpoint ATG_jmRXRb_EcoTox2 was analyzed in the positive analysis fitting direction relative to DMSO as the negative control and baseline of activity. Using a type of inducible reporter, measures of mRNA for gain-of-signal activity can be used to understand the reporter gene at the transcription factor-level as they relate to the gene RXRb. Furthermore, this assay endpoint can be referred to as a primary readout, because this assay has produced multiple assay endpoints where this one serves a reporter gene function. […]
# Human liver HepG2 cells are transiently transfected with multiple reporter transcription units (MRTUs) in 6-well plates using FuGene 6 reagent (Roche; 3 ml FuGene/1 mg DNA). […] A major difference between the CIS and TRANS system is that in CIS activities of endogenous TFs are measured, whereas the TRANS assay evaluates changes in activities of exogenous, chimeric NR-Gal4 proteins. […] The fragments were purified using Qiaquick PCR columns (Qiagen), analyzed on an ABI 3130xL genetic analyzer (Applied Biosystems) with peak positions identified by using a set of X-rhodamine (ROX)-labeled MapMarker1000 molecular weight standards (BioVentures). […]
row,Structure (SMILES),AC50
1,CCCCOCN(C(=O)CCl)c1c(CC)cccc1CC,50 µM (active)
2,O=C(O)C(F)(F)C(F)(F)C(F)(F)C(F)(F)C(F)(F)C(F)(F)C(F)(F)F,31.4 µM (active)
3,[Cl][Sn]([c]1ccccc1)([c]1ccccc1)[c]1ccccc1,0.171 µM (active)
